This passage reports growth inhibition results from the supplement of paper PMC6763611.

This assay relates to Plasmodium falciparum NF54. The experiment in a line: growth inhibition relative to untreated control; higher = more inhibition. The following applies: 72 h. The method in brief:
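In dark 96-well half-area plates, each well held 100 μL of P. falciparum NF54 ring-stage culture at 1% parasitemia and 1% hematocrit. The cultures received a single test-compound dose of 5 μM or 1 μM and were kept at 37 °C for 72 h, in minimal RPMI either plain or enriched with folate (2.2 μM), pABA (7.3 μM), pHBA (7.3 μM), tyrosine (111 μM), phenylalanine (90 μM) and tryptophan. SYBR Green staining gave growth inhibition, expressed against untreated wells, with uninfected erythrocytes serving as the background.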

[1] abbreviates: 1 µM, MM + chorismate end-products (CM screening medium).
The mark [2] stands for this setting: 5 µM, MM + chorismate end-products (CM screening medium).

Consider `CCC(Sc1nc2ccccc2o1)C(=O)Nc1nnc(C)s1` (configuration not stated), for which the growth inhibition runs as follows: under setting [1], 13.2%; (1 µM, minimal medium (MM)) 0.545%; under setting [2], below 0%; (5 µM, minimal medium (MM)) 0.009%.

For `O=C([C@@H](c1ccc(Cl)cc1)c1cccnc1)N1CCN(c2ccc(C(F)(F)F)cc2)CC1`, the growth inhibition reads like this: under setting [1], below 0%; (1 µM, minimal medium (MM)) below 0%; under setting [2], below 0%; (5 µM, minimal medium (MM)) 7.9%.

As to `Cc1cc(C)cc(COc2ccc3c(C)c(CCC(=O)O)c(=O)oc3c2C)c1`, the growth inhibition was 22.5% under setting [1]; 15.7% (1 µM, minimal medium (MM)); below 0% under setting [2]; below 0% (5 µM, minimal medium (MM)).

On to `O=C(NCCc1ccn(-c2ccccc2)n1)C1CCCCC1`, for which the growth inhibition is 13.1% under setting [1]; 20.1% (1 µM, minimal medium (MM)); below 0% under setting [2]; 3.27% (5 µM, minimal medium (MM)).

Regarding `Cc1nn2c(O)c3c(nc2c1-c1ccc(F)cc1)CCCC3`, the growth inhibition is 11% under setting [1]; 13.4% (1 µM, minimal medium (MM)); 36.7% under setting [2]; 24.6% (5 µM, minimal medium (MM)).

Consider `O=C(NC1CC1)c1ccc(CSCc2ccccc2Cl)o1`, for which the growth inhibition under setting [1] came out at 59.9%; the growth inhibition (1 µM, minimal medium (MM)) is above 100%; the growth inhibition under setting [2] was above 100%; the growth inhibition (5 µM, minimal medium (MM)) worked out at 90.8%.

Take `CC(C)(C)c1cnc(NC(=O)c2ccccc2O)s1`: the growth inhibition by setting is: under setting [1], 38.5%; (1 µM, minimal medium (MM)) 7.86%; under setting [2], 51.6%; (5 µM, minimal medium (MM)) 3.99%.

For the molecule `CCCCCCCCCCCCCCCCOP(=O)([O-])OCC[N+](C)(C)C`, the growth inhibition was 35.9% under setting [1]; 19% (1 µM, minimal medium (MM)); 3.26% under setting [2]; 8.75% (5 µM, minimal medium (MM)).

For the molecule `Cc1nc2ccccn2c1C(=O)NCc1ccc(Cl)cc1`, the growth inhibition reads like this: under setting [1], 1.31%; (1 µM, minimal medium (MM)) below 0%; under setting [2], 31%; (5 µM, minimal medium (MM)) 10.3%.

For `Cc1cc(NCCc2ccccc2)nc(NC(=N)Nc2ccc(Cl)cc2)n1`, the growth inhibition runs as follows: under setting [1], 97.8%; (1 µM, minimal medium (MM)) 97.7%; under setting [2], 86.2%; (5 µM, minimal medium (MM)) 93.7%.

`COc1ccc(CN2CCOc3ccc(C(C)(O)CN(C)C)cc3C2)cc1C` (configuration not stated): the growth inhibition amounted to 78.6% under setting [1]; 75% (1 µM, minimal medium (MM)); 66.7% under setting [2]; 21.7% (5 µM, minimal medium (MM)).

With `Nc1ccc(C(=O)Nc2ccc(-c3nc4ccccc4o3)cc2)cc1`, the growth inhibition reads like this: under setting [1], 23.2%; (1 µM, minimal medium (MM)) 18.2%; under setting [2], 55.7%; (5 µM, minimal medium (MM)) 26.5%.

In the case of `O=C(Nc1ccccc1-c1nc2c(C(=O)O)cccc2o1)c1ccccc1`, the growth inhibition was below 0% under setting [1]; 0.353% (1 µM, minimal medium (MM)); below 0% under setting [2]; below 0% (5 µM, minimal medium (MM)).

For `CC(C)C(C(=O)Nc1ccc(S(=O)(=O)N(C)C)cc1)c1ccc(Cl)cc1` (configuration not stated), the growth inhibition was 96.6% under setting [1]; 94.8% (1 µM, minimal medium (MM)); 98.6% under setting [2]; 90.3% (5 µM, minimal medium (MM)).

Consider `COc1ccc(Cn2cnc3c(-c4ccco4)nc(Cl)nc32)cc1`, for which the growth inhibition was below 0% under setting [1]; 13.5% (1 µM, minimal medium (MM)); 48.9% under setting [2]; 23.6% (5 µM, minimal medium (MM)).

For the molecule `CN1CCN(c2nccc3[nH]c(-c4cccc(F)c4)cc23)CC1`, the growth inhibition runs as follows: under setting [1], below 0%; (1 µM, minimal medium (MM)) 58.4%; under setting [2], 99%; (5 µM, minimal medium (MM)) 90%.

Take `CNc1snc(C)c1C(=O)NCCOc1ccc(OC)cc1`: the growth inhibition is 42.3% under setting [1]; below 0% (1 µM, minimal medium (MM)); 42.9% under setting [2]; 34.9% (5 µM, minimal medium (MM)).

Regarding `O=C(Nc1ccc(N2CCNCC2)cc1)c1ccn2ncc(-c3cccc(Cl)c3)c2n1`, the growth inhibition reads like this: under setting [1], above 100%; (1 µM, minimal medium (MM)) above 100%; under setting [2], above 100%; (5 µM, minimal medium (MM)) 99.8%.

As to `NCCN(C(=O)c1ccc(Cl)cc1Cl)c1ccc(OCc2ccc(Cl)cc2)cc1`, the growth inhibition was 33.8% under setting [1]; 27.2% (1 µM, minimal medium (MM)); 97.9% under setting [2]; 91.1% (5 µM, minimal medium (MM)).

On to `Clc1ccc(CCNc2cc(-c3ccccc3)nc3ncnn23)cc1`, for which the growth inhibition under setting [1] was below 0%; the growth inhibition (1 µM, minimal medium (MM)) is 0.487%; the growth inhibition under setting [2] was 5.05%; the growth inhibition (5 µM, minimal medium (MM)) was below 0%.

In the case of `CCCCOC(=O)Nc1cc2nc(C3CCCCC3)[nH]c2cc1N1CCCC1`, the growth inhibition reads like this: under setting [1], 11.2%; (1 µM, minimal medium (MM)) 15.4%; under setting [2], 85.8%; (5 µM, minimal medium (MM)) 5.52%.

In the case of `Brc1cncc(-c2cc(NCCCn3ccnc3)nc(-c3ccccc3)n2)c1`, the growth inhibition is, setting by setting: under setting [1], above 100%; (1 µM, minimal medium (MM)) 39.8%; under setting [2], 91.2%; (5 µM, minimal medium (MM)) 90.1%.

As to `CCC(=O)Nc1ccccc1C(=O)Nc1ccccn1`, the growth inhibition is below 0% under setting [1]; below 0% (1 µM, minimal medium (MM)); below 0% under setting [2]; below 0% (5 µM, minimal medium (MM)).
